Drawing on the OligoGym collection, this text covers sensor-assay potency score (higher = more potent) for 40 sequences.
Further: reference of the scale not given here.

For the first test, the target named is METTL21D. The test is described as follows: pooled miR-30 sensor sort-seq; sequence = guide strand. The note with it: shRNA.
For the sequence TTGCAATTCCTCAAGATCGGTG, the sensor-assay potency score (higher = more potent) was -0.436.
Still for that read-out and setting: under TATAGAACTACATTTGTAGTTA stands 0.621; under TTCGTTGTTCATAACAACATAT, -1.05; under TATACTGCTGTAGTCGTAGCAC, 0.182.
The same measure, in the same setting: under TTTGTCTTCTTAGCAACTCATT stands -1.33; under TTGGCTTGAACAGAACCAGTGA, 0.803.
Turning to TTTAAGAAGAACTTGATGCTGA, the sensor-assay potency score (higher = more potent) was 0.983.
Still for that read-out and setting: under TTAAACTCTGAAGACAAACTAA stands -0.429.

In a further test the target is MET. The test is described as above. To be noted: shRNA.
On to TTGATATTGAGACAACACCAGC, for which the sensor-assay potency score (higher = more potent) was -1.2.
On the same count and under the same terms, then TAGAATGACATTCTGGATGGGT, with 0.522; and TTCTGTGAGAATACACTCCAGA, with -0.115.
The sequence TTGCTTTGTGCGAACACCCCGA displayed a sensor-assay potency score (higher = more potent) of 0.0698.
Still for that read-out and setting: under TTGAGTTTGCAGACTTTCCAAA stands -0.558; under TATTCTTGTGTGAAAAGTCTGA, 0.132; under TATGTCAGCAGTATGATTGTGG, 0.148.
With TTTCTTGCCATCATTGTCCAAC, the sensor-assay potency score (higher = more potent) is -0.767.
Still for that read-out and setting: then TGATCGAGAAACCACAACCTGC, with -1.33; and TTAAACACTTCCTTCTTTGTGG, with 0.061.
The same measure, in the same setting: under TATATTAAACACTTCCTTCTTT stands 0.147; under TTCATTGAAATGCACAATCAGG, -0.957.

A further test has as its target MEX3D. Described as above. The note with it: shRNA.
For AGGAAGTCGAAGTCGAAGCCGA, the sensor-assay potency score (higher = more potent) was -1.39.
Regarding TTGACCGTGGAGCAGCCGCTGA, the sensor-assay potency score (higher = more potent) is -1.71.
On to TTGGCGTGGAAGTCGCTGTCGG, for which the sensor-assay potency score (higher = more potent) was -0.234.
In turn, TTGACGCTTTTCTTGCGGCTGC yielded a sensor-assay potency score (higher = more potent) of -0.68.
The same measure, in the same setting: under TTGATCTTGCAGCCCTGGCGAC stands -1.24; under TTGCCGGAGCCGCTGTAGGGGC, -1.61.
AAGTCGAAGCCGAAGTCGCAGT displayed a sensor-assay potency score (higher = more potent) of -0.692.
In turn, TAGGTGTTTGTCTTGGCCCGCA came in with a sensor-assay potency score (higher = more potent) of 0.155.
Regarding TTGATGTAGGTGTTTGTCTTGG, the sensor-assay potency score (higher = more potent) is -0.318.
Same read-out and setting: under TAGGTGTGCGTCCGCTGCTGGA stands -1.39.
Sequence TGGTCGGCCAGCAGCGTCGGGG gave a sensor-assay potency score (higher = more potent) of -1.69.
Regarding TGATGTAGGTGTTTGTCTTGGC, the sensor-assay potency score (higher = more potent) stood at 0.554.

Another test has as its target MFNG. Described as above. To be noted: shRNA.
For TCACATAGTTGTCATCGTCCAC, the sensor-assay potency score (higher = more potent) is -0.585.
Sequence AACTGTACCAGCCTCGTGCGGT registered a sensor-assay potency score (higher = more potent) of -0.733.
TAGTTGTCATCGTCCACATGGC: the sensor-assay potency score (higher = more potent) was -0.357.
On the same count and under the same terms, then TTGCGATTGATGCAGAAGCCAG, with -1.46; and TCGAACTCAGCAGCCATCTTGC, with -1.05.
For the sequence TTGTCATCGTCCACATGGCAGA, the sensor-assay potency score (higher = more potent) is -1.57.
For the sequence ATAGTTGTCATCGTCCACATGG, the sensor-assay potency score (higher = more potent) is -0.521.
Sequence TCTTGCAGGACAGAGCTGGGTG returned a sensor-assay potency score (higher = more potent) of -0.336.
